“And” between values parts separate entries of the source, which are not always exact repeats. Equal values may be shown once. The source holds several records for some structures; these can differ, active in one and inactive in another. The source made the active and inactive calls. Rule for the calls: active = hit-call score of the fitted dose curve at least 0.9, where 1 is the maximum; inactive = score below 0.9.
Experiments:
[1] = target: Transcription factor E2F1 (Homo sapiens) (UniProt Q01094); experiment: ATG_E2F_CIS: Attagene CIS-FACTORIAL HepG2 Assay for human E2F Transcription Factor 1 (AID 2282935); settings: HepG2 Attagene cis-reporter, E2F reporter RNA transcripts; actives raise or lower the signal
Summary of the method: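 Liver-derived HepG2 cells expressing transfected promoter-driven reporter units received test chemical for 24 hours. Signal gains or losses were fitted bidirectionally against DMSO.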

[2] = ATG_E_Box_CIS: Attagene CIS-FACTORIAL HepG2 Assay for human Enhancer Box (E-box) (AID 2282936); settings: HepG2 E-box cis-reporter transcription, actives raise or lower the signal
Summary of the method: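 In this cell-based setup, HepG2 cells bearing transfected promoter-driven reporter units were exposed to chemicals for 24 h; reporter transcripts were amplified, 6-FAM-labelled, cut with HpaI and sized by capillary electrophoresis.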

[3] = ATG_M_61_CIS: Attagene CIS-FACTORIAL HepG2 Assay for M61 Transcription Factor (Internal Marker) (AID 2282937); settings: HepG2 Attagene CIS-FACTORIAL M61 internal marker reporter; actives raise or lower the signal
Summary of the method: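 Readout is reporter mRNA by RT-PCR, fluorescent primer extension and capillary electrophoresis, with gain or loss fitted relative to DMSO. Transfected HepG2 cells carrying endogenous-TF-driven cis reporters were exposed to chemicals for 24 hours.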

[4] = ATG_M_19_CIS: Attagene CIS-FACTORIAL HepG2 Assay for M19 Transcription Factor (Internal Marker) (AID 2282939); settings: HepG2 Attagene CIS-FACTORIAL M19 internal marker reporter; actives raise or lower the signal
Summary of the method: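 Chemical-treated HepG2 (24 h) with MRTU constructs; reporter transcripts detected by fluorescent RT-PCR fragment analysis on capillary electrophoresis. Internal background marker, DMSO as baseline.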

[5] = ATG_ERE_CIS: Attagene CIS-FACTORIAL HepG2 Assay for Estrogen Response Element (ERE) (AID 2282940); settings: HepG2 ERE cis-reporter, Attagene RNA transcript; actives raise or lower the signal
Summary of the method: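 Human liver cells (HepG2) bearing transiently transfected, promoter-regulated reporter units were exposed 24 h. Reporter mRNA induction was detected by capillary electrophoresis of labelled RT-PCR products and fitted bidirectionally to DMSO.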

[6] = ATG_Ets_CIS: Attagene CIS-FACTORIAL HepG2 Assay for human Erythroblast Transformation Specific (ETS) (AID 2282941); settings: HepG2 ETS cis-reporter transcription, actives raise or lower the signal
Summary of the method: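 RT-PCR/capillary electrophoresis fluorescence read-out of reporter mRNA; HepG2 transient multi-reporter transfection; 24 h compound exposure; gain or loss of signal fitted bidirectionally relative to DMSO.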

[7] = target: Hepatocyte nuclear factor 3-beta (Homo sapiens) (UniProt Q9Y261); experiment: ATG_FoxA2_CIS: Attagene CIS-FACTORIAL HepG2 Assay for human Forkhead box A2 (FOXA2) (AID 2282942); settings: HepG2 cis-reporter transcription factor activity, 24 h; actives raise or lower the signal
Summary of the method: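 Endogenous transcription factor activity is captured via cis-element-driven reporter transcripts in transfected HepG2. Total RNA taken at 24 h post-dosing; labelled RT-PCR products resolved by capillary electrophoresis. Gain or loss fitted versus DMSO.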

[8] = ATG_FoxO_CIS: Attagene CIS-FACTORIAL HepG2 Assay for human Forkhead box O (FoxO) (AID 2282943); settings: HepG2 Attagene cis-reporter, FoxO element, mRNA; actives raise or lower the signal
Summary of the method: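 Transfected HepG2 reporter cells exposed to test chemical for 24 h; reporter RNA measured by reverse transcription, PCR and fluorescent capillary electrophoresis; curves fitted for increases and decreases against DMSO.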

[9] = ATG_GATA_CIS: Attagene CIS-FACTORIAL HepG2 Assay for human GATA Binding Protein (AID 2282944); settings: HepG2 GATA cis-element reporter, Attagene multiplex mRNA; actives raise or lower the signal
Summary of the method: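 Transfected cis-reporter HepG2 cells were treated with chemicals for 24 hours. Total RNA was then converted to cDNA, amplified with reporter-specific primers and analysed by fluorescent capillary electrophoresis, using DMSO-treated wells as baseline.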

[10] = ATG_GLI_CIS: Attagene CIS-FACTORIAL HepG2 Assay for human Zinc Finger Protein GLI1 (AID 2282945); settings: HepG2, Attagene cis-factorial reporter mRNA, GLI element; actives raise or lower the signal
Summary of the method: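 Transiently transfected HepG2 cells report endogenous transcription factor activity via cis-element-driven reporter units. After 24 h compound exposure, reporter mRNA was measured by RT-PCR with capillary electrophoresis; bidirectional fitting against DMSO baseline.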

[11] = ATG_GRE_CIS: Attagene CIS-FACTORIAL HepG2 Assay for human Glucocorticoid Response Elements (GRE) (AID 2282947); settings: HepG2 GRE cis-reporter, Attagene multiplex mRNA; actives raise or lower the signal
Summary of the method: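 Fluorescence intensity of reporter-specific cDNA fragments, separated by capillary electrophoresis, provides the signal. Constructs carry cis-regulating promoters in transiently transfected HepG2 liver cells; 24 h incubation; fitting is bidirectional against DMSO.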

[12] = ATG_ISRE_CIS: Attagene CIS-FACTORIAL HepG2 Assay for human Interferon Regulatory Factor 1 (IRF1) binding to an Interferon-Stimulated Response Element (ISRE) (AID 2282948); settings: HepG2 ISRE cis-reporter (Attagene), mRNA transcription readout; actives raise or lower the signal
Summary of the method: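 Read-out: fluorescent RT-PCR products resolved by capillary electrophoresis, reporting endogenous transcription factor activity via ISRE-driven reporter mRNA in transfected HepG2 cells dosed for 24 h; gain or loss fitted relative to DMSO.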

[13] = ATG_M_32_CIS: Attagene CIS-FACTORIAL HepG2 Assay for M32 Transcription Factor (Internal Marker) (AID 2282949); settings: HepG2 Attagene cis-factorial M32 reporter, mRNA; actives raise or lower the signal;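 note: background control marker of the multiplexed CIS panel rather than a real target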
Summary of the method: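 HepG2 human liver cells transiently transfected with cis-promoter-driven multiple reporter transcription units, dosed 24 h. Reporter mRNA quantified by RT-PCR, FAM-labelled primer extension, HpaI digest and capillary electrophoresis; bidirectional fit versus DMSO baseline.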

[14] = ATG_M_06_CIS: Attagene CIS-FACTORIAL HepG2 Assay for M06 Transcription Factor (Internal Marker) (AID 2282950); settings: HepG2 Attagene CIS-FACTORIAL M06 internal marker reporter; actives raise or lower the signal
Summary of the method: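 Cells (HepG2, transiently carrying cis-driven reporter units) receive chemical for 24 h before RNA isolation. Reporter cDNA is PCR-amplified, FAM-labelled by primer extension, HpaI-digested and sized on a capillary analyser.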

[15] = target: Hypoxia-inducible factor 1-alpha (Homo sapiens) (UniProt Q16665); experiment: ATG_HIF1a_CIS: Attagene CIS-FACTORIAL HepG2 Assay for human Hypoxia Inducible Factor 1 (HIF1A) (AID 2282951); settings: HepG2 Attagene cis-factorial HIF1a reporter transcription; actives raise or lower the signal
Summary of the method: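 Activity is fitted in both directions relative to DMSO. Reporter transcripts are read by RT-PCR, fluorescent primer extension and capillary electrophoresis after 24 h chemical treatment. The cells are HepG2 carrying transiently transfected cis-element-driven reporter units responding to endogenous factors.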

[16] = target: Heat shock factor protein 1 (Homo sapiens) (UniProt Q00613); experiment: ATG_HSE_CIS: Attagene CIS-FACTORIAL HepG2 Assay for human Heat Shock Transcription Factor 1 (HSE) (AID 2282953); settings: HepG2 HSE cis-reporter, Attagene RNA transcription; actives raise or lower the signal
Summary of the method: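 Liver-derived HepG2 cells carry transiently introduced multiple reporter units governed by cis promoters. Reporter RNA measured 24 h post-dose through reverse transcription, PCR amplification, fluorescent labelling and capillary electrophoresis, normalised to DMSO.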

[17] = ATG_MRE_CIS: Attagene CIS-FACTORIAL HepG2 Assay for human Metal Responsive Element (MRE) (AID 2282954); settings: HepG2 MRE cis-reporter transcription, Attagene multiplex; actives raise or lower the signal
Summary of the method: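 Measured here is mRNA induction from an MRE cis-element reporter in HepG2 after 24 h, quantified by fluorescence of labelled RT-PCR products on capillary electrophoresis; gain- and loss-of-signal fits use DMSO as baseline.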

[18] = target: Hepatocyte nuclear factor 6 (Homo sapiens) (UniProt Q9UBC0); experiment: ATG_HNF6_CIS: Attagene CIS-FACTORIAL HepG2 Assay for human Hepatocyte Nuclear Factor 6 (HNF6) (AID 2282952); settings: HepG2 Attagene cis-factorial HNF6 reporter transcription; actives raise or lower the signal
Summary of the method: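 Readout: fluorescent reporter-transcript fragments resolved by capillary electrophoresis after RT-PCR, reflecting endogenous factor activity in transfected HepG2. Exposure 24 h. Gain or loss of signal fitted bidirectionally against DMSO.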

[19] = target: Bile acid receptor (Homo sapiens) (UniProt Q96RI1); experiment: ATG_IR1_CIS: Attagene CIS-FACTORIAL HepG2 Assay for human Nuclear Receptor Subfamily 1 Group H Member 4 (NR1H4), IR1 submotif (AID 2282946); settings: IR1 reporter transcription, actives raise or lower the signal
Summary of the method: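 Fluorescence of capillary-separated, HpaI-digested RT-PCR reporter products gave IR1-element mRNA induction in HepG2 cells 24 h after dosing. Endogenous transcription factors drove the cis-regulated reporters; activity was fitted bidirectionally against DMSO.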

Measured: AC50

Chain of Transcription factor E2F1 (Homo sapiens) (Q01094 whole entry, looked up): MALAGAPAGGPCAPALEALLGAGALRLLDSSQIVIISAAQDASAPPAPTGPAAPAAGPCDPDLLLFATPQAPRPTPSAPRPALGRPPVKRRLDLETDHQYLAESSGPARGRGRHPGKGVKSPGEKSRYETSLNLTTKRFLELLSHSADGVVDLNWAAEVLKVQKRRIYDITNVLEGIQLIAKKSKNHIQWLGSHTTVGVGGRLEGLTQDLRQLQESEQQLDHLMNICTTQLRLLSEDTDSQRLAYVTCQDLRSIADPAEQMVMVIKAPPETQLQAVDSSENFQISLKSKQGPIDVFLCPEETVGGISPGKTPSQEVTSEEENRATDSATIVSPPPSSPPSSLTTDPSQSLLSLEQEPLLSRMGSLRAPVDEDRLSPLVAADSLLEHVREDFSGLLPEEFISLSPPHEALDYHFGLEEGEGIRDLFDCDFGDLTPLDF
Chain of Hepatocyte nuclear factor 3-beta (Homo sapiens) (Q9Y261 whole entry, looked up): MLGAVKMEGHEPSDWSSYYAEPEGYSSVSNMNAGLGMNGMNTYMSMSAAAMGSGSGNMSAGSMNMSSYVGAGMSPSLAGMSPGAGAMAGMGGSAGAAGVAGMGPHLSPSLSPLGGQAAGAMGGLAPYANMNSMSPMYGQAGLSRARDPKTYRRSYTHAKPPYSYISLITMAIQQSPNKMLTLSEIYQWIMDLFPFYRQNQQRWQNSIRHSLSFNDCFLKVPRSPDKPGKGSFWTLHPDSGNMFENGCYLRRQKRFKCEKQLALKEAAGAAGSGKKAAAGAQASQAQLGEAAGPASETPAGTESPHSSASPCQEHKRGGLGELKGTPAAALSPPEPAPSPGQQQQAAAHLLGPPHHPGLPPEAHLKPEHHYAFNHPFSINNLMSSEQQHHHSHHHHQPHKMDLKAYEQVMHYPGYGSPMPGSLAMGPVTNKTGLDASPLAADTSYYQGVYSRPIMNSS
Chain of Heat shock factor protein 1 (Homo sapiens) (Q00613 whole entry, looked up): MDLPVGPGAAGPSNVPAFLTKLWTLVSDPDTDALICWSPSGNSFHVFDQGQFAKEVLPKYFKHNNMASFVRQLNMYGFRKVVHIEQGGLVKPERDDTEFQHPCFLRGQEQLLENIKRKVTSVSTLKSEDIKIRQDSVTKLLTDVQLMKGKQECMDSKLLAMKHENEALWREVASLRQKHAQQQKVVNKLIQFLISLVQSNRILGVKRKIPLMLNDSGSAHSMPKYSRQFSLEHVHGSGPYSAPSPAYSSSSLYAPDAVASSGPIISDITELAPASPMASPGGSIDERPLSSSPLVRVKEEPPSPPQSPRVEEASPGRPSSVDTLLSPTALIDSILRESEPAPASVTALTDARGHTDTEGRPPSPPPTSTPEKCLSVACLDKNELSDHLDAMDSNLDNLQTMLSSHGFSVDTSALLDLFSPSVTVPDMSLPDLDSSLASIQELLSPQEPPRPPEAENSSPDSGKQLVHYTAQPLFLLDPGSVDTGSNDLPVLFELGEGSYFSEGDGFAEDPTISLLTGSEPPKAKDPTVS
Chain of Hypoxia-inducible factor 1-alpha (Homo sapiens) (Q16665 whole entry, looked up): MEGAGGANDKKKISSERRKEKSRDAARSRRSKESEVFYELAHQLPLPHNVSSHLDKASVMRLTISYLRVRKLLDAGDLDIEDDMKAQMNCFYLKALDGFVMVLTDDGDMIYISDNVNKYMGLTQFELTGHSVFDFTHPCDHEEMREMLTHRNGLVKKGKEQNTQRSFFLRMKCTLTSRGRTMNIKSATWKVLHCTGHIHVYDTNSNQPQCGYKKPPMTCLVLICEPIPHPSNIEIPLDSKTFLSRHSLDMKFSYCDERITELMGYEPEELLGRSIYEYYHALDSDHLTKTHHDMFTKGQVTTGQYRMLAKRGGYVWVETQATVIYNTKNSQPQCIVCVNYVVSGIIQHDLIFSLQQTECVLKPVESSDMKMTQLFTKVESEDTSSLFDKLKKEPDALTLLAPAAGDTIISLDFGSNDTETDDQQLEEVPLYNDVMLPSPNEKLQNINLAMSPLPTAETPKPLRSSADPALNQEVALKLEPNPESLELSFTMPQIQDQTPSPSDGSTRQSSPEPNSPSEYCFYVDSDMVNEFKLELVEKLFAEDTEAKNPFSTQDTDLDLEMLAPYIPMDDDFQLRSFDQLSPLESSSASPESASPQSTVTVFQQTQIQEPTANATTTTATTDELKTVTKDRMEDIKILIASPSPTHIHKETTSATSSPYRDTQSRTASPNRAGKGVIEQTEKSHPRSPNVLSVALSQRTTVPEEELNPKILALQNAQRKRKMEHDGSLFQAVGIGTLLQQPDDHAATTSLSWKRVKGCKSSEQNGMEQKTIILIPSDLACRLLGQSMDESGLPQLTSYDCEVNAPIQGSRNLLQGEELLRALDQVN
Chain of Hepatocyte nuclear factor 6 (Homo sapiens) (Q9UBC0 whole entry, looked up, the tested form may be a part): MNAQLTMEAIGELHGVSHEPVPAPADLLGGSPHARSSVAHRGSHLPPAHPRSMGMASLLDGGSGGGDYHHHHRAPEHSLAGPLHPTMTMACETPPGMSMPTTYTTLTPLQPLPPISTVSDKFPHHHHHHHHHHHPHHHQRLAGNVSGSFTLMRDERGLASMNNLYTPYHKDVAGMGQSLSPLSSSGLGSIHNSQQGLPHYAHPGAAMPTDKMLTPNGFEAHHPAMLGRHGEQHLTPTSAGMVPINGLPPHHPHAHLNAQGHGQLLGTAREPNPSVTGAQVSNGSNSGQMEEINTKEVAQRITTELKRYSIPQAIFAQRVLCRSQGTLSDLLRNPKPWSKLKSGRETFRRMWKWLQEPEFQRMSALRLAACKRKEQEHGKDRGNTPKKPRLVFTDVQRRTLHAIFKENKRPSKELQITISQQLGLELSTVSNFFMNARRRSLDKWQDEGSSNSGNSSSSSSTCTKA
Chain of Bile acid receptor (Homo sapiens) (Q96RI1 whole entry, looked up): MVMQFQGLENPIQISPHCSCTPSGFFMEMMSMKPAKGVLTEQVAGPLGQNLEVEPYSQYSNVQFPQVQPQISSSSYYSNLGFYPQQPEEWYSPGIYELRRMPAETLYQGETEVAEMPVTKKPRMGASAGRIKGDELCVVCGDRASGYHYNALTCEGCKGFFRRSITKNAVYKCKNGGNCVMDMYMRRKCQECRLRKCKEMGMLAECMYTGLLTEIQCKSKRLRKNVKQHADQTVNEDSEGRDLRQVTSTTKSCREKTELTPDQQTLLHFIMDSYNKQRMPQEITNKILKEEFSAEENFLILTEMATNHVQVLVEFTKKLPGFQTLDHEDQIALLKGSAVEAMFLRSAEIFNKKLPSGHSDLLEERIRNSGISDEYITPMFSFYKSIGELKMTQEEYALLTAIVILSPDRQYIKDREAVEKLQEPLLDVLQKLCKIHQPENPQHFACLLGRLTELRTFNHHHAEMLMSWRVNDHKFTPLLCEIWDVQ

CCOC(=O)C(Cl)Cc1cc(-n2nc(C)n(C(F)F)c2=O)c(F)cc1Cl (stereo not given)
active: [5] 50 µM
not listed: [18] | [19]
inactive: all other assays above

Cc1cc(Cl)ccc1OCC(=O)O
not listed: [9] | [18] | [19]
inactive: all other assays above

CO/C=C(/C(=O)OC)c1ccccc1Oc1cc(Oc2ccccc2C#N)ncn1
active: [16] 168 µM and 155 µM and 170 µM | [17] 50 µM [middle of 6 runs]
inactive: [1] | [2] | [3] | [4] | [5] | [6] | [7] | [8] | [10] | [11] | [12] | [13] | [14] | [15] | [18] | [16]

CCCCOC(=O)c1ccccc1C(=O)OCCCC
active: [5] 50 µM [middle of 5 runs] | [15] 59.5 µM | [17] 41.4 µM
inactive: [1] | [2] | [3] | [4] | [6] | [7] | [8] | [9] | [10] | [11] | [12] | [13] | [14] | [15] | [16] | [17]

CC(C)(C)c1ccc(CSc2cnn(C(C)(C)C)c(=O)c2Cl)cc1
active: [5] 5.23 µM | [12] 9.92 µM | [15] 0.407 µM | [16] 21.8 µM | [17] 7.83 µM
not listed: [9]
inactive: all other assays above

CCCCC(CC)COC(=O)c1ccccc1C(=O)OCC(CC)CCCC (stereo not given)
not listed: [16] | [18] | [19]
inactive: all other assays above

COP(=S)(OC)Oc1nc(Cl)c(Cl)cc1Cl
active: [5] 33.5 µM | [10] 64.9 µM
not listed: [9] | [18] | [19]
inactive: all other assays above

Source: PubChem BioAssay (EPA / NIEHS)
